Columns and labels:
Settings in all cases: concentration: 1 μM, replicates: in singlicate; n = 1
INSR = test system: INSR
IRAK1 = test system: IRAK1
IRAK3 = test system: IRAK3
IRAK4 = test system: IRAK4
ITK = test system: ITK
[1] = test system: JAK1(JH1domain-catalytic)
[2] = test system: JAK1(JH2domain-pseudokinase)
[3] = test system: JAK2(JH1domain-catalytic)
[4] = test system: JAK3(JH1domain-catalytic)
JNK1 = test system: T1, JNK1
T1 construct: gene MAPK8
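Also: KINOMEscan kinase panel screen.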

SMILES | %Inh (INSR) [%] | %Inh (IRAK1) [%] | %Inh (IRAK3) [%] | %Inh (IRAK4) [%] | %Inh (ITK) [%] | %Inh [1] [%] | %Inh [2] [%] | %Inh [3] [%] | %Inh [4] [%] | %Inh (JNK1) [%]
CCC(=O)c1c(-c2ccccc2)c2cc(Cl)ccc2c(=O)n1Cc1ccc(C(=O)O)cc1 | 0 | 0 | 0 | 0 | 12 | 9 | 0 | 0 | 0 | 95.2
O=C(NCCNc1ccnc(Nc2ccc(F)cc2)n1)Nc1ccc2c(c1)OCO2 [GSK1379882] | 7 | 16 | 7 | 0 | 9 | 12 | 3 | 100 | 0 | 22
CCS(=O)c1ccc(-c2coc3ccc(-c4nnc(C)o4)cc23)cc1 (stereo not shown) | 1 | 6 | 0 | 9 | 0 | 1 | 20 | 23 | 0 | 22
O=C(Nc1n[nH]c2nc(-c3ccccc3)c(Cl)cc12)C1CC1 [SB-734909] | 31 | 26 | 23 | 24 | 0 | 14 | 22 | 13 | 0 | 56

From PMC5540273 (PLoS ONE, 2017)
